Active and inactive are the calls of the source. Rule for the calls: active = hit-call score of the fitted dose curve at least 0.9, where 1 is the maximum; inactive = score below 0.9.

Read-out in this experiment: Transforming growth factor beta 1 (TGFb1), TGFB1 (gene 7040)
Kind of experiment: BSK_BE3C_TGFb1: BioMAP Diversity Plus: BE3C Assay for Transforming growth factor beta 1 (TGFb1) Biomarker Activity (AID 2283036;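 for outcome: TGF-b1 protein level measured by ELISA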). Conditions: primary human bronchial epithelial cells; actives raise or lower the signal. In outline:
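TGF-b1 measured via ELISA, 24 h after chemical dosing of human bronchial epithelial cells (BE3C). Overt cytotoxicity assessed in parallel by SRB (0.1%, TCA-fixed, 560 nm); analysis bidirectional relative to DMSO.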
With `Clc1nc(Cl)c(Cl)c(Cl)c1Cl`, the outcome was inactive.

As for `CC[C@H]1OC(=O)[C@H](C)[C@@H](O[C@H]2C[C@@](C)(OC)[C@@H](O)[C@H](C)O2)[C@H](C)[C@@H](O[C@@H]2O[C@H](C)C[C@H](N(C)C)[C@H]2O)[C@](C)(O)C[C@@H](C)C(=O)[C@H](C)[C@@H](O)[C@]1(C)O`, the result was inactive.

Turning to `CCOc1cccc(-n2cc(C(=O)N3CCN(c4cc(C(=O)O)c5ccccc5c4)CC3)nc2-c2ccc(C)cc2)c1`, the AC50 was 27.4 µM (active).

`CC(C)CCCCCCOC(=O)c1ccc(C(=O)OCCCCCCC(C)C)c(C(=O)OCCCCCCC(C)C)c1`: the result was inactive.

With `Cc1[nH]cnc1C[C@H]1CCc2c(C)c3ccccc3n2C1=O`, the outcome was inactive.

For the compound `Oc1ccc2c(c1)-c1ccccc1C2`, the result was inactive.

For `CCCN(C1CCN(C(=O)C2CCNCC2)CC1)[C@@H]1CCc2ccc(OC)cc2C1`, the result was inactive.

For the compound `COC(=O)c1ccccc1O`, the result was inactive.

As to `COCCOCCOCCOC`, the result was inactive.

In the case of `O=c1[nH]c2ccc(S(=O)CCN3CCC(Cc4ccc(F)cc4)CC3)cc2o1` (stereo not drawn), the result was inactive.

For the compound `O=C(O)CC(O)C(=O)O` (stereo not drawn), the result was inactive.

As for `CC(C)CC(C)(O)C#CC(C)(O)CC(C)C` (stereo not drawn), the outcome was inactive.

Consider `CC/C(=C\C(=N/O)C(N)=O)C(C)[N+](=O)[O-]` (stereo not drawn), for which the outcome was inactive.

As for `COCCOc1cc2cc(C(=O)NC3CCN(C(C)C)CC3)n(CC(=O)Nc3ccc(Cl)cn3)c2cn1`, the result was inactive.

Regarding `COC(=O)CC(=O)OC`, the result was inactive.

Take `C1N2CN3CN1CN(C2)C3`: the result was inactive.

In the case of `CNCc1ccc(NC(=O)c2c[nH]c3c2C(=O)CCC3)cc1`, the result was inactive.

On to `CC(=O)OC[C@H]1O[C@@](COC(C)=O)(O[C@H]2O[C@H](COC(C)=O)[C@@H](OC(C)=O)[C@H](OC(C)=O)[C@H]2OC(C)=O)[C@@H](OC(C)=O)[C@@H]1OC(C)=O`, for which the result was inactive.

In general, AC50 refers to the concentration at which the activity in the assay is half-maximal.

(Values after PubChem BioAssay (EPA / NIEHS).)
